# High-throughput results deposited in PubChem by National Center for Advancing Translational Sciences (NCATS).
# Sampled rows, rich in hits. Any-hit rate of the full collection: about 19%.
# IL-1B inflam inh = qHTS for Inhibitors of Inflammasome Signaling: IL-1-beta AlphaLISA Primary Screen | THP-1 LPS/ATP IL-1B secretion, AlphaLISA, 16 h; stronger effect = lower value | activity change, % at 57.5 µM | hit rate 4.7% among 360,000; in the data active means activity change below about -50%; inconclusive means mostly about -30% to -49%
#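 Secreted IL-1B measured by AlphaLISA bead assay after 16 h compound exposure of THP-1 cells; compounds (final up to 57.5 uM) added 1 h before LPS (250 ng/mL) and ATP (1.25 mM) stimulation; lower signal means less secretion.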
# TDP1 cell noCPT = qHTS for Inhibitors of human tyrosyl-DNA phosphodiesterase 1 (TDP1): qHTS in cells in absence of CPT; DT40 Tdp1-/- hTDP1 cells, no CPT, ATP luminescence, 48 h; Potency, µM (doses to about 46.2 µM), most hits filed as inhibitors; hit rate 15% among 420,000; further: nearly all actives have a fitted effect of over 55% in size
#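 Chicken DT40 Tdp1-/- cells complemented with human TDP1, screened without camptothecin (DMSO vehicle only), 400 cells/well. Compounds pin-transferred, cells incubated at 37 °C for at least 48 hr. Growth read as ATP-dependent luminescence (CellTiter-Glo, 30 min at RT).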
# ELG1 DNA repair = qHTS screen for small molecules that inhibit ELG1-dependent DNA repair in human embryonic kidney (HEK293T) cells expressing luciferase-tagged ELG1 | HEK293T ELG1-luciferase reporter, luminescence, 16 h; DNA damage induced by 5-fluorouridine | Potency, µM (titrated, usually from 46.1 µM), actives largely listed as inhibitors | hit rate 2.3% among 330,000 | AID 504467, 2011; further: nearly all actives have a fitted effect of over 55% in size
#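 Cells (2,000 per well) received 5-fluorouridine plus test compound or DMSO and were incubated 16 hr at 37 °C, 5% CO2. Luciferase activity was read by luminescence 30 min after ONE-Glo addition; signal suppression marked inhibition of damage-induced ELG1 function.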
# HT1080 IDH1KD tx = qHTS for induction of synthetic lethality in tumor cells producing 2HG: qHTS for the HT-1080-IDH1KD cell line. HT-1080 IDH1 knockdown viability, ATP luminescence, 48 h. Potency, µM (doses to about 46.1 µM), most hits filed as cytotoxic. hit rate 2% among 360,000
#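 In this qHTS, HT-1080 cells depleted of IDH1 are exposed for 48 h at 37 °C to compound titrations. Toxicity is scored from CellTiter-Glo luminescence, with DMSO as full viability and medium alone as none.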
# HT1080NT lethal = qHTS for induction of synthetic lethality in tumor cells producing 2HG: qHTS for the HT-1080-NT fibrosarcoma cell line; Potency, µM (highest dose often 46.1 µM), usual class: cytotoxic; hit rate 1.6% among 360,000; HT-1080-NT fibrosarcoma viability, CellTiter-Glo ATP luminescence, 48 h;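 further: NT is the 2HG producing partner of a matched IDH1 knockdown line; nearly all actives have a fitted effect of over 55% in size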
#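 Read-out is CellTiter-Glo luminescence after 10 minutes at room temperature, following 48 hours' compound treatment of HT-1080-NT cells (750 cells/well, RPMI, 5% FBS, 37 degrees C).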
# DT40 TDP1 CPT = qHTS for Inhibitors of human tyrosyl-DNA phosphodiesterase 1 (TDP1): qHTS in cells in presence of CPT; AID 686979, 2013; chicken DT40 Tdp1-/-;hTDP1 cells + 20 nM CPT, ATP luminescence, 48 h; Potency, µM (titrated, usually from 46.2 µM), actives largely listed as inhibitors; hit rate 12% among 420,000; further: nearly all actives have a fitted effect of over 55% in size
#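 Chicken DT40 Tdp1-/- cells complemented with human TDP1, 400 cells/well, exposed to compounds plus 20 nM camptothecin for at least 48 h at 37 C; viability read as ATP content by CellTiter-Glo luminescence.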
# Hits are given with their value; 0 = inactive; ? = inconclusive; - = no result given; ! = not active in a repeat. Unless noted, the call rests on the fitted dose curve; in most records, active means well fitted curve in the direction sought with a large enough effect; inconclusive means small, poorly fitted or top-dose-only effect, or another doubt; inactive means no such curve, though single readings can be large; an effect the other way counts as inactive or inconclusive.
SMILES,IL-1B inflam inh,TDP1 cell noCPT,ELG1 DNA repair,HT1080 IDH1KD tx,HT1080NT lethal,DT40 TDP1 CPT
C[C@@H](C(=O)NCCc1c[nH]c2ccccc12)[C@@H]1C[C@@]1(C)[C@@H](NC(=O)OCc1ccccc1)c1ccccc1,?,18µM,?,0,0,13µM
CN(CCOc1ccccc1)CC(=O)Nc1cc([N+](=O)[O-])ccc1Cl,0,?,?,0,0,0
COc1ccccc1CNc1ncnc2onc(-c3ccc(F)cc3)c12,-,0,-,-,-,0
COc1ccc(C2Nc3ccccc3C(=O)N2Cc2ccccc2)cc1COc1ccccc1F (stereo unspecified),-,14µM,-,-,-,?
COc1cccc(CNC(=O)c2cc3ccc4cccnc4c3[nH]2)c1,-,0,-,-,-,0
COc1ccccc1CN(C)CC(=O)Nc1ccc(Cl)cc1C(F)(F)F,0,14.6µM,0,0,0,20.6µM
COc1ccc2oc(-c3ccc(C)c(NC(=O)COc4cc(C)cc(C)c4)c3)nc2c1,-,5.2µM,-,-,-,7.3µM
CCOc1ccccc1C(=O)Nc1ccc(-n2nncc2-c2ccccc2)cc1,-,23.1µM,-,-,-,?
CCCCOc1c(Br)cc(/C=C2\N=C(C)OC2=O)cc1OCC,0,?,0,0,0,13µM
O=C(OCC(=O)N1CCc2ccccc21)c1ccncc1,0,0,0,0,0,0
Cc1ccc(C(=O)NC(=S)Nc2ccc(CN3CCCCC3)cc2)c(C)c1,-53,?,0,?,?,0
Cn1c(=O)c(-c2ccc(Cl)cc2)nc2cnc(Nc3ccccc3)nc21,-,0,-,-,-,0
CN(C)c1ccc(CNC(=O)CCCn2ccc3cc(S(=O)(=O)N4CCCC4)ccc32)cc1,-,18µM,-,-,-,?
NNC(=O)Nc1cccc(C(F)(F)F)c1,0,0,0,0,0,0
CCOC(=O)c1cc(-c2ccc(C)cc2)n(CC(=O)Nc2cc(C)ccc2C)c1C,-,15µM,-,-,-,21µM
Cc1ccccc1NC(=O)N1CCCC(c2nc(-c3ccc(C(C)C)cc3)no2)C1 (stereo unspecified),-77,35µM,?,0,0,16µM
Cc1ccc(C(C)C)c(OCC(=O)OCC(=O)c2c(N)n(C)c(=O)n(C)c2=O)c1,0,0,0,0,0,0
Cc1oc(-c2ccc(C(=O)Nc3ccccc3F)cc2)nc1COc1ccccc1,-,?,-,-,-,0
COc1ccccc1-n1cnc2c(c1=O)c1nc3ccccc3nc1n2-c1ccc(C)c(C)c1,0,18µM,?,0,0,0
O=C(CNc1cccc(S(=O)(=O)N2CCCCC2)c1)Nc1cccc(F)c1,0,?,?,0,?,0
COc1cccc(-c2nc(CS(=O)(=O)CC(=O)NCCc3cc(OC)ccc3OC)c(C)o2)c1,0,18µM,21µM,0,0,0
CCOC(=O)c1c(NC(=O)COC(=O)Cn2c(C)nc3ccccc32)sc2c1CCCC2,0,?,0,0,0,0
C(=C\c1ccc(/C=C/c2ccccc2)nn1)/c1ccccc1,-,-,0,-,-,-
Oc1ccccc1N1CCN(c2ccc3ccccc3n2)CC1,?,0,?,0,0,0
COc1ccc(CN2C(=O)N(c3ccc(OC)cc3)C(=O)C2CC(=O)Nc2ccccc2)cc1 (stereo unspecified),0,?,0,0,0,0
SMILES,IL-1B inflam inh,TDP1 cell noCPT,ELG1 DNA repair,HT1080 IDH1KD tx,HT1080NT lethal,DT40 TDP1 CPT
Cc1ccc(NS(=O)(=O)c2ccc3c(c2)NC(=O)CO3)cc1C,0,?,0,0,0,?
COc1cccc(/C=C2/Sc3ccc(C(=O)NCCN4CCCC4)cc3NC2=O)c1,?,?,0,0,0,16µM
Cc1cccc(N(C(=O)c2ccco2)C(C(=O)NC2CCCC2)c2ccco2)c1C (stereo unspecified),0,0,0,0,0,0
NNC(=O)[C@H](Cc1ccccc1)NC(=O)Nc1ccc2c(c1)OCCO2,0,0,0,0,0,0
Clc1cccc(-c2cc3nc(NCCOc4ccccc4)ccn3n2)c1,0,0,-,0,0,0
CCCc1cc(=O)oc2cc(C)cc(OCC(=O)NCc3ccccn3)c12,0,0,0,0,0,18µM
CC(=O)c1c(C)[nH]c(-c2ccccc2)nc1=S,0,?,0,0,0,0
O=C(N/N=C\c1c(O)ccc2ccccc12)c1ccc(S(=O)(=O)N2CCCCC2)cc1,0,3.7µM,?,?,?,3.3µM
Nc1ccc(S(=O)(=O)c2ccc(N3CCOCC3)c(N)c2)cc1,?,20.6µM,-,0,0,0
C[C@H](NS(=O)(=O)c1ccc(Cl)cc1)C(=O)OCC(=O)NCCc1ccc(S(N)(=O)=O)cc1,0,0,-,0,0,0
CN(C)c1nc(=NCc2ccco2)ss1,-89,0.037µM,?,0,0,0.15µM
COc1cccc(C2c3[nH]c4ccccc4c3CCN2Cc2ncc[nH]2)c1 (stereo unspecified),0,0,0,0,?,0
Cn1c(=O)c2sccc2n2c(CCCC(=O)Nc3ccc(Oc4ccc(Cl)cc4)cc3)nnc12,-,18.4µM,-,-,-,?
O=C(C1CCC(Cn2c(=O)c3sccc3n(Cc3cccc(F)c3)c2=O)CC1)N1CCCCC1 (stereo unspecified),-,5.8µM,-,-,-,?
NNC(=O)CCc1c[nH]c2ccccc12,0,0,0,0,0,0
CC(C)Cn1c(N)c(C(=O)COC(=O)/C=C/c2ccccc2)c(=O)n(C)c1=O,0,?,?,0,0,15µM
CCOC(=O)C[C@H]1c2ccc(C(F)(F)F)cc2S(=O)(=O)N1C(C)(C)C,0,?,-,0,0,11µM!
O=C(NNC(=O)c1ccccc1OCc1ccccc1)c1ccccc1F,0,0,?,0,0,0
CCc1ccc(OCC(=O)N(Cc2cccs2)C2CCS(=O)(=O)C2)cc1 (stereo unspecified),0,?,0,0,0,0
CC(C)N(C(C)C)S(=O)(=O)c1ccc(N2CCc3ccccc3C2)nc1,-105.6,?,?,?,?,?
